Source: publication PMC5540273 (PLoS ONE, 2017)

Tests used:
Conditions in all cases: concentration: 1 μM, replicates: in singlicate; n = 1
LOK = test system: T1, LOK
T1 construct: gene STK10

LRRK2 = test system: LRRK2
LTK = test system: LTK
LYN = test system: LYN
LZK = test system: T2, LZK
T2 construct: gene MAP3K13

MAK = test system: MAK
MAP3K15 = test system: MAP3K15
MAP3K1 = test system: MAP3K1
MAP3K2 = test system: MAP3K2
MAP3K3 = test system: MAP3K3
MAP3K4 = test system: MAP3K4
MAP4K2 = test system: MAP4K2
MAP4K3 = test system: MAP4K3
MAP4K4 = test system: MAP4K4
MAP4K5 = test system: MAP4K5
MAPKAPK2 = test system: MAPKAPK2
MAPKAPK5 = test system: MAPKAPK5
MARK1 = test system: MARK1
MARK2 = test system: MARK2
MARK3 = test system: MARK3
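Note: KINOMEscan kinase panel screen.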

Row | SMILES | %Inh (LOK) | %Inh (LRRK2) | %Inh (LTK) | %Inh (LYN) | %Inh (LZK) | %Inh (MAK) | %Inh (MAP3K15) | %Inh (MAP3K1) | %Inh (MAP3K2) | %Inh (MAP3K3) | %Inh (MAP3K4) | %Inh (MAP4K2) | %Inh (MAP4K3) | %Inh (MAP4K4) | %Inh (MAP4K5) | %Inh (MAPKAPK2) | %Inh (MAPKAPK5) | %Inh (MARK1) | %Inh (MARK2) | %Inh (MARK3)
1 | FC(F)(F)c1ccc(-c2ncn(CCCN3CCOCC3)c2-c2ccncc2)cc1 [SB-217780] | 10% | 0% | 23% | 3% | 0% | 29% | 7% | 12% | 8% | 0% | 7% | 0% | 0% | 0% | 0% | 12% | 22% | 9% | 0% | 3%
2 | O=C1NC(=O)C(c2ccccc2)=C1Nc1cccc(O)c1 [SB-390534] | 23% | 0% | 1% | 0% | 0% | 26% | 17% | 0% | 4% | 49% | 24% | 26% | 0% | 1% | 0% | 27% | 20% | 3% | 9% | 22%
3 | CN1C(=O)C(Nc2ccccc2)=C(c2ccccc2)C1=O [SB-300079] | 0% | 0% | 0% | 0% | 0% | 0% | 0% | 0% | 21% | 0% | 0% | 0% | 0% | 0% | 0% | 0% | 0% | 10% | 0% | 23%
4 | O=c1cc(N2CCOCC2)nc2n(Cc3ccc(F)c(Cl)c3)ccn12 [GSK2297099] | 0% | 0% | 0% | 2% | 0% | 28% | 0% | 4% | 10% | 0% | 25% | 0% | 0% | 0% | 0% | 2% | 0% | 0% | 0% | 0%
5 | COc1cc(Nc2ccnc3ccc(C(F)(F)F)cc23)cc(OC)c1OC [GW577382] | 18% | 27% | 0% | 25% | 30% | 12% | 3% | 4% | 0% | 0% | 7% | 1% | 0% | 15% | 4% | 0% | 0% | 8% | 0% | 0%
6 | Cc1cccc(-c2cc(-c3c[nH]nc3-c3ccccn3)ccn2)c1 [GW679395] | 0% | 10% | 4% | 0% | 12% | 33% | 0% | 5% | 6% | 0% | 13% | 0% | 0% | 0% | 0% | 17% | 0% | 0% | 0% | 0%
7 | Cc1ccc(Oc2ccc(Nc3ncnc4cc[nH]c34)cc2C)cn1 | 1% | 0% | 0% | 0% | 40% | 25% | 38% | 0% | 4% | 30% | 6% | 0% | 0% | 0% | 0% | 0% | 30% | 20% | 4% | 3%
8 | COc1cccc(-n2cnc3c(N)ncnc32)c1 [SKF-97416] | 4% | 63% | 0% | 8% | 33% | 10% | 22% | 29% | 35% | 22% | 31% | 33% | 0% | 0% | 0% | 0% | 1% | 0% | 13% | 37%
9 | Nc1nc(-c2ccccc2F)c(-c2ccnc3ccccc23)s1 [GW560459] | 0% | 8% | 22% | 0% | 30% | 23% | 0% | 3% | 0% | 0% | 1% | 0% | 0% | 11% | 0% | 9% | 0% | 0% | 0% | 4%
10 | COC(=O)c1c(-c2ccccc2)c2cc(C)ccc2c(=O)n1Cc1ccccc1 | 0% | 0% | 0% | 7% | 0% | 0% | 0% | 0% | 0% | 0% | 2% | 0% | 0% | 0% | 0% | 24% | 0% | 0% | 17% | 0%
11 | CCC(=O)c1c(-c2ccccc2)c2cc(Cl)ccc2c(=O)n1Cc1cc(C(=O)NC2CC2)n(C)n1 | 19% | 3% | 16% | 0% | 31% | 32% | 11% | 9% | 10% | 12% | 23% | 0% | 30% | 0% | 0% | 8% | 0% | 13% | 0% | 0%
12 | COc1ccc(-c2cc3c(C)nc(N)nc3n([C@H]3CC[C@H](O)CC3)c2=O)cn1 | 0% | 0% | 0% | 0% | 0% | 0% | 0% | 0% | 0% | 0% | 0% | 0% | 3% | 0% | 0% | 0% | 0% | 0% | 0% | 0%
13 | O=C(Nc1n[nH]c2nc(-c3ccccc3)c(Cl)cc12)C1CC1 [SB-734909] | 21% | 0% | 0% | 0% | 0% | 3% | 60% | 37% | 14% | 33% | 5% | 0% | 15% | 1% | 9% | 22% | 0% | 30% | 0% | 0%
14 | O=C(Nc1n[nH]c2nc(-c3ccccc3)c(Br)cc12)C1CC1 [SB-708998] | 0% | 29% | 4% | 3% | 0% | 12% | 3% | 0% | 7% | 4% | 0% | 1% | 0% | 17% | 13% | 0% | 0% | 0% | 0% | 0%
15 | Cc1nn2c(=O)cc(N3CCOCC3)nc2n1Cc1cccc(Cl)c1Cl [GSK2342769] | 0% | 22% | 0% | 0% | 0% | 20% | 9% | 17% | 16% | 0% | 7% | 0% | 0% | 0% | 0% | 15% | 0% | 0% | 0% | 0%
16 | CCCC(=O)Nc1n[nH]c2ncc(-c3cccc4ccccc34)cc12 [SB-642057] | 0% | 0% | 0% | 0% | 0% | 22% | 0% | 7% | 2% | 0% | 34% | 0% | 12% | 8% | 7% | 8% | 0% | 2% | 0% | 0%
17 | Cc1nnc(-c2ccc(C)c(-c3ccc(C(=O)O)cc3)c2)o1 [GW608005] | 100% | 46% | 0% | 0% | 0% | 19% | 14% | 0% | 0% | 0% | 8% | 0% | 0% | 10% | 0% | 1% | 0% | 4% | 0% | 0%
18 | COc1ccc(Nc2nccc(N3CCC(NS(=O)(=O)c4ccc(NC(C)=O)cc4)C3)n2)cc1 (stereo not shown) [GSK1379729] | 14% | 28% | 8% | 3% | 0% | 30% | 11% | 15% | 0% | 0% | 13% | 2% | 11% | 21% | 15% | 49% | 1% | 0% | 0% | 0%
19 | COc1cc2ncn(-c3cc(OCc4ccncc4Br)c(C(N)=O)s3)c2cc1OC [GW854278] | 87% | 0% | 7% | 4% | 0% | 2% | 0% | 65% | 20% | 1% | 17% | 11% | 0% | 0% | 20% | 0% | 0% | 8% | 37% | 0%
20 | Cc1nc(N(C)[C@H]2CN(C(=O)CC#N)CC[C@H]2C)c2cc[nH]c2n1 | 0% | 0% | 0% | 0% | 0% | 9% | 0% | 10% | 10% | 7% | 12% | 1% | 0% | 0% | 0% | 0% | 10% | 9% | 0% | 0%
